Source: PubChem BioAssay AID651593 (National Center for Advancing Translational Sciences (NCATS), 2012)
About 860 (78%) of roughly 1,100 compounds were called active. Another 19% or so got no clear call; they are omitted. The call rests on the fitted dose curve; in most records, active means well fitted activation curve with a large enough effect; inconclusive means small, poorly fitted or top-dose-only effect; inactive means flat fitted curve, though single readings scatter. So high a share suggests a set chosen from earlier hits. This is one part of the list.

experiment: qHTS of Nrf2 Activators: Hit Validation in Primary Assay; conditions: Nrf2/ARE reporter cell assay; Potency: activation; series mostly up to 46.1 µM; further: nearly all actives have a fitted effect of over 70% in size
In short: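 AREc32 cells stably carrying an ARE-driven firefly luciferase, plated overnight, then exposed 24 h at 37 °C to compounds at several concentrations. ARE activation read as luminescence with Steady-Glo after 30 min at room temperature.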
Potency means the concentration at half of the fitted maximal effect.

Compound	Potency
O=C(Nc1cccc2nsnc12)c1cccs1	2.91 µM (active)
CNS(=O)(=O)c1ccc2nc(NC(=O)/C=C/c3ccco3)sc2c1	1.84 µM (active)
Cc1ccc(S(=O)(=O)c2nc(S(C)(=O)=O)sc2N2CCCCC2C)cc1 (configuration not stated)	2.06 µM (active)
COc1c(Cl)cc(C(=O)NCc2ccco2)cc1Cl	14.6 µM (active)
CCOc1ccccc1NC(=O)C1COc2ccccc2O1 (configuration not stated)	4.61 µM (active)
Brc1ccccc1C1N=C(c2ccccc2)NO1 (configuration not stated)	5.8 µM (active)
CSc1ccc(C2NN=C(c3ccccc3)S2)cc1 (configuration not stated)	2.31 µM (active)
O=C(Nc1cc(-c2nc3ncccc3o2)ccc1Cl)c1ccco1	3.66 µM (active)
Fc1ccc2nc(Nc3nc4c(F)cc(F)cc4s3)sc2c1	2.31 µM (active)
Cc1ccc2cccc(NC(=S)NC(=O)c3ccccc3)c2n1	4.61 µM (active)
C/C(=N\Nc1ccccn1)c1ccc(Br)s1	7.31 µM (active)
O=C(/C=C/c1ccccc1)Nc1ncn[nH]1	3.66 µM (active)
Cc1csc2c(=O)sc(NC(=O)c3cccs3)nc12	4.11 µM (active)
CCOc1ncccc1-c1nc(-c2cccs2)no1	18.4 µM (active)
Cc1nc(NC(=O)c2ccc(Br)o2)ccc1Br	9.2 µM (active)
Cn1c(NCC2CCCCC2)nc2cc(-c3ccsc3)sc2c1=O	2.31 µM (active)
O=C(/C=C/c1ccco1)Nc1ccc2nn(-c3ccccc3)nc2c1	7.31 µM (active)
CC1(C)C(=O)OC(/C=C/c2cccc([N+](=O)[O-])c2)C(C)(C)C1=O (configuration not stated)	1.03 µM (active)
O=C(/C(C=Nc1cccc(C(F)(F)F)c1)=C(/O)c1ccco1)C(F)(F)F	11.6 µM (active)
CN1CCN(c2sc(S(C)(=O)=O)nc2S(=O)(=O)c2ccc(Cl)cc2)CC1	8.2 µM (active)
O=C(/C=C/c1ccccc1Cl)Nc1nc(-c2cccs2)ns1	7.31 µM (active)
Cc1cccc(N=C2NC(=O)S/C2=C\c2ccco2)c1	3.26 µM (active)

Compound	Potency
O=C(Nc1ccccc1C(=O)NCCc1ccccc1)c1ccco1	2.06 µM (active)
Cn1c(NC(=O)/C=C/c2ccccc2)cc(=O)n(C)c1=O	20.6 µM (active)
O=C(Nc1ccccc1)c1nc[nH]c1C(=O)Nc1ccccc1F	inactive
Nc1c(Cl)c(Cl)nc(C(=O)N/N=C/c2ccco2)c1Cl	2.59 µM (active)
Cc1cccc(-c2nnc(-c3cccc4ccccc34)o2)c1	5.17 µM (active)
CCCc1nc([N+](=O)[O-])c(S(=O)(=O)c2ccccc2)n1CC(C)C	3.26 µM (active)
O=c1oc2ccccc2cc1-c1nc2c(s1)CCc1ccccc1-2	3.26 µM (active)
C=CCn1c(SCC(C)=O)nc2scc(-c3ccco3)c2c1=O	0.731 µM (active)
O=[N+]([O-])c1ccccc1/C=N/Nc1nccnc1Cl	16.4 µM (active)
O=C(NCCc1ccccn1)c1c(-c2ccsc2)sc2ccccc12	2.31 µM (active)
Cc1cc(NC(=S)NC(=O)c2ccco2)c2ccccc2n1	2.59 µM (active)
O=c1c2ccccc2oc2ccc(-c3ccc4cc[nH]c4c3)cc12	3.66 µM (active)
N#C/C(=C\c1ccccc1[N+](=O)[O-])c1nc(C2CC2)cs1	11.6 µM (active)
O=C1Nc2ccccc2SC1=Cc1ccccc1	2.91 µM (active)
c1coc(-c2ccnc3nc(-n4cccc4)nn23)c1	4.11 µM (active)
O=[N+]([O-])c1cccc(C=NN=Cc2ccccc2O)c1	8.2 µM (active)
C/C(=N\NC(=O)CSc1nc2ccccc2s1)c1ccco1	5.17 µM (active)
OCCC#Cc1c(-c2ccsc2)sc2ccccc12	2.31 µM (active)
Cc1c(=O)n(OCc2ccccc2)c2ccccc2[n+]1[O-]	3.26 µM (active)
N#Cc1c(-c2ccco2)cc(-c2ccccc2)[nH]c1=O	1.64 µM (active)
Cc1cccc(-c2n[nH]c(=S)n2/N=C/C=C/c2ccco2)c1	2.06 µM (active)
Nc1nc(/C=C/c2ccc(F)cc2)nc(-c2ccccc2O)n1	2.59 µM (active)

Compound	Potency
CNc1ccc(Br)cc(C(=O)/C=C/c2cccc(Cl)c2Cl)c1=O	1.84 µM (active)
Cc1cc(Cl)cc2sc(NC(=O)c3ccco3)nc12	16.4 µM (active)
O=c1c(-c2ccco2)[n+]([O-])c2ccccc2n1OCc1ccccc1	5.17 µM (active)
COc1ccc([N+](=O)[O-])cc1C1NN=C(c2ccccc2O)S1 (configuration not stated)	2.91 µM (active)
Clc1cc(-c2ccccc2)nc(-c2ccccc2)n1	5.8 µM (active)
Cc1ccc(Cn2c(/C=C/c3ccco3)nc3ccccc32)cc1	2.31 µM (active)
c1ccc(N=NC2=NN(c3ccccc3)CS2)cc1	5.8 µM (active)
COc1cc(Cl)cc(/C=C/c2ccc3cccc(O)c3n2)c1OC	2.31 µM (active)
COc1ccc(Cl)cc1NC(=O)CSc1c2c(nc3ccccc13)CCC2	18.4 µM (active)
O=C(Nc1ccc(F)cc1)c1nsc(Cl)c1Cl	1.64 µM (active)
O=c1cc(COc2ccccc2[N+](=O)[O-])nc2sccn12	9.2 µM (active)
Cc1nn(-c2cccc(C(F)(F)F)c2)c(=O)c2ccccc12	3.66 µM (active)
O=C(CN1CCCCC1)Nc1nnc(-c2ccccc2)s1	5.8 µM (active)
Cc1cc(NC(=O)c2ccccc2F)nc2c1c(=O)oc1ccccc12	0.58 µM (active)
CC(C)Oc1ccccc1/C=N/Nc1ccccc1[N+](=O)[O-]	3.26 µM (active)
CC1(O)c2ccccc2C(=O)N1CCc1ccccc1F (configuration not stated)	5.8 µM (active)
CN(C)c1oc(/C=C/c2ccccc2)nc1C#N	3.26 µM (active)
Brc1ccc(-c2nnc(-c3cccnc3)c3conc23)cc1	0.517 µM (active)
S=c1[nH]nc(-c2cccnc2)n1/N=C/C(Cl)=C\c1ccccc1	14.6 µM (active)
Cc1ccc(S(=O)(=O)c2nc(S(C)(=O)=O)sc2N2CCOCC2)cc1	8.2 µM (active)
O=C1S/C(=C\C=C\c2ccco2)C(=O)N1c1ccc(O)cc1	2.31 µM (active)
Cc1cccc(NC(=O)C2CC(=O)N/C(=N/N=C/c3ccco3)S2)c1 (configuration not stated)	2.06 µM (active)

Compound	Potency
Cc1ccc(S(=O)(=O)CCSC(=N)N)cc1	18.4 µM (active)
Cc1ncc(N=Nc2ccccc2)c(-c2ccccc2)n1	3.66 µM (active)
COc1cccc(NC(=O)c2cc(Cl)nnc2Cl)c1	18.4 µM (active)
Cc1ccccc1NC(=O)/C(C#N)=C/c1ccsc1	4.11 µM (active)
CC(=O)Nc1ccc2nc(NC(=O)c3ccco3)sc2c1	4.11 µM (active)
S=C(NNc1ccc2ccccc2c1)NC1CCCCC1	13 µM (active)
COc1ccc(NC(=O)c2cc(-c3cccs3)on2)c(OC)c1	1.3 µM (active)
O=[N+]([O-])c1cc(Cl)cc(/C=N/Nc2nc3ccccc3s2)c1O	inactive
CCCc1cc(C(N)=O)c(NC(=O)c2ccco2)s1	4.61 µM (active)
CC(C)C(=O)Nc1nnc(-c2ccco2)s1	5.8 µM (active)
CCn1c(=NC(=O)c2ccco2)sc2cccc(F)c21	1.3 µM (active)
N#CC1=C(N)Oc2c(ccc3ccccc23)C1c1ccsc1 (configuration not stated)	inactive
COC(=O)c1sccc1NC(=O)c1ccc(Br)o1	9.2 µM (active)
COC(=O)c1ccc2nc(-c3cccc(Cl)c3)c(Cc3ccccc3OC)n2c1	2.91 µM (active)
COc1cc(OC)c(OC)cc1/C=C1/Cc2ccccc2C1=O	8.2 µM (active)
COc1ccc(Cl)cc1NC(=O)c1cc(-c2ccccc2O)n[nH]1	2.91 µM (active)
C/C(=N\NC(=O)c1cccc(S(=O)(=O)Nc2cccc(Cl)c2)c1)c1cccs1	inactive
Cc1cc(-c2sccc2C)nc(-n2cccc2)n1	5.8 µM (active)
O=C(/C=C/c1cccs1)c1ccco1	20.6 µM (active)
O=C(NNC(=O)c1sccc1-n1cccc1)c1cccc(Cl)c1	2.59 µM (active)
CCOc1ccccc1NC(=S)NC(=O)c1ccco1	10.3 µM (active)
Nc1c(C(=O)C2CC2)sc2nc(-c3cccs3)cc(C(F)(F)F)c12	2.91 µM (active)

Compound	Potency
Cc1c(=O)n(OCc2ccc(Cl)cc2)c2ccccc2[n+]1[O-]	1.64 µM (active)
CCOC(=O)COn1c(=O)c(-c2ccco2)[n+]([O-])c2ccccc21	9.2 µM (active)
C=CCn1c(=NC(=O)c2cc(Cl)sc2Cl)sc2cc(S(N)(=O)=O)ccc21	2.31 µM (active)
Nc1c(C(=O)c2ccc(Br)s2)oc2ccccc12	5.17 µM (active)
O=C(CSc1nccc(-c2cccs2)n1)Nc1cccc(Cl)c1	2.06 µM (active)
O=C(CCNc1cc(Cl)cc(Cl)c1)c1cccs1	6.51 µM (active)
O=C(/C=C/Nc1ccc(F)cc1)c1cccs1	6.51 µM (active)
CC(=O)Nc1cc(-c2ccsc2)cn2c(-c3ccc(F)cc3)cnc12	5.17 µM (active)
c1coc(CNc2ncnc3c2oc2ccccc23)c1	3.66 µM (active)
CCn1nc(C(=O)Nc2cccc3ccccc23)c(Cl)c1Cl	18.4 µM (active)
Clc1nc(-c2ccccc2)cc(-c2ccccc2)n1	4.11 µM (active)
O=[N+]([O-])c1cccc(-c2nnc(-c3ccccc3)o2)c1	7.31 µM (active)
CCOC(=O)c1ccc(NC(=O)c2nc(S(=O)(=O)Cc3ccccc3)ncc2Cl)cc1	3.66 µM (active)
Cc1cccc(NC(=O)Nc2ccc(Br)cc2)n1	8.2 µM (active)
O=C1C(=Cc2ccccc2Cl)CCc2ccccc21	20.6 µM (active)
CC(C)OC(=O)c1cn(-c2ccccc2)nc1-c1ccco1	6.51 µM (active)
O=C1S/C(=C\C=C\c2ccco2)C(=O)N1c1ccccc1	5.8 µM (active)
CC(C)(C)C(=O)/C=c1\[nH]c(=O)/c(=C\c2ccccc2F)s1	2.31 µM (active)
Cc1cc(Br)cn2c(Cc3ccccc3)c(-c3ccco3)nc12	16.4 µM (active)
